We go through ten molecules from PubChem BioAssay (NCATS).

Structures are written as SMILES. Several values for one entry are separate records, joined by “and”; a condition that tells them apart may be missing. Equal values may be shown once. Results filed as inconclusive are left out. Activity calls are given as the source filed them. Unless noted, calls come from the whole dose curve; as a rule, active = well fitted curve in the direction sought with a large enough effect; inconclusive = small, poorly fitted or top-dose-only effect, or another doubt; inactive = no such curve, though single readings can be large; an effect the other way counts as inactive or inconclusive.

Assay [1] addresses Alpha-galactosidase A (Homo sapiens) (UniProt P06280). The assay can be described thus: Counterscreen for Glucocerebrosidase Inhibitors: qHTS Assay for Human alpha-Galactosidase at pH 4.5 (AID 992). Note: 0% is about no effect. A digest of the protocol: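 Fluorogenic 4-MU alpha-D-galactoside (80 uM) hydrolysis, 2 nM enzyme, pH 4.5 citrate buffer + 0.005% Tween-20; 20 min RT; NaOH/glycine pH 10 stop; Ex365/Em440. Compounds titrated 0.7 nM–77 uM; Hill-equation AC50.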

In assay [2] the target is alpha-glucosidase (Oryza sativa, rice) (UniProt Q653V4). Briefly: Counterscreen for Glucocerebrosidase Inhibitors: qHTS Assay for Rice alpha-Glucosidase at pH 5.0 (AID 997).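 Note: 0% = full activity with enzyme and -100% = basal without enzyme.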 Summed up:
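Endpoint fluorogenic assay at pH 5.0: compounds (0.7 nM to 77 uM) titrated against 4 nM rice enzyme and 400 uM 4-MU-alpha-glucoside for 20 min at room temperature; NaOH/glycine stop, read ex 365/em 440 nm, Hill-fitted AC50.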
For orientation: A counterscreen serves to expose hits that act by an unwanted route or on another target.

Assay [3] is described as follows: Validation of Assay for Modulators of Lamin A Splicing (AID 1459; active = well fitted curve in the direction sought with a large enough effect in the signal ratio; the % refers to the signal ratio;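 note: cells exposed to compound for two days before reading; 0% is about no effect; ratio rise marks activators and ratio drop marks inhibitors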). A digest of the protocol:
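Readout: ratio of GFP (500-530 nm) to RFP (575-640 nm) total object intensity by 488 nm laser-scanning cytometry after 48 hrs. Cells were HeLa S3 clones carrying lamin A-EGFP minigene plus DsRed2 viability reporter; vehicle 0.5% DMSO final.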

The nature of assay [4]: qHTS Assay for Lipid Storage Modulators (AID 1519; calls by dose curve; for activity change, negative = inhibition: % is set by controls: 0 for no effect and ±100 for the full control effect). The following applies: Drosophila S3 cells, BODIPY lipid droplet/cell ratio, laser cytometry, cells loaded with oleic acid; for activity change, negative = inhibition: at 57.5 µM (top of the series). A digest of the protocol: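 Cells seeded at 5,000 per well were treated with compounds over a concentration series and loaded with oleic acid (400 uM, as added). Lipid droplet fluorescence (488 nm excitation, 500-530 nm channel) was read by laser-scanning cytometry and normalized to 20 uM Triacsin C.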
In general terms: Quantitative high-throughput screening tests each substance at several concentrations.

Assay [5] can be described thus: Cell Viability - LYMP2-025 (AID 976).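 Note: plate controls were DMSO only for no effect and tetraoctylammonium bromide control for full effect.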 A digest of the protocol: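 Cytotoxicity read as loss of intracellular ATP (luciferase luminescence) after 24 h compound treatment at 37 C. Uses LYMP2-025 lymphoblastoid cells in 1536-well format; Hill-equation modelling gives AC50; tetraoctylammonium bromide as positive control.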
Assay [6] can be described thus: Cell Viability - LYMP2-002 (AID 977).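 Note: plate controls were DMSO only for no effect and 92 µM tetraoctylammonium bromide for full effect.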 A digest of the protocol:
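Human lymphoblastoid cells (2500/well) in complete medium were preincubated 5 hr at 37 C, then exposed to compounds for 24 hr at 37 C. Intracellular ATP was read by CellTiter-Glo luminescence; AC50 came from Hill-equation concentration-response fits.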

A short description of assay [7]: Cell Viability - LYMP2-006 (AID 978). Note: % is set by controls: 0 for no effect and ±100 for the full control effect; nearly all actives have a fitted effect of over 60% in size. Summed up: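 qHTS, 1536-well; 2500 cells/well, 5 hr 37 C; cpd 24 hr 37 C; CellTiter-Glo 30 min RT; luminescence. Tetraoctylammonium bromide pos. ctrl. AC50 via Hill eqn.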
Assay [8] is described as follows: Cell Viability - LYMP2-007 (AID 979).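 Note: cells exposed to compound for 24 h before reading; 0% = DMSO only and the negative end = 92 µM tetraoctylammonium bromide; nearly all actives have a fitted effect of over 60% in size.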 Summed up:
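AC50 values come from Hill-equation fits of luminescent intracellular ATP (CellTiter-Glo, 30 min, room temperature) following 24 h compound exposure at 37 C. Cells: LYMP2-007 lymphoblastoid line, 2500 per well, in complete culture medium.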

Assay [9] is described as follows: Cell Viability - LYMP2-008 (AID 980). Note: % is set by controls: 0 for no effect and ±100 for the full control effect; nearly all actives have a fitted effect of over 60% in size. Summed up: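 Cytotoxicity determined from ATP-dependent luciferase luminescence (CellTiter-Glo) following 24 h compound exposure of human lymphoblastoid LYMP2-008 cells at 37 C. Concentration-response data fitted to the Hill equation to give AC50.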
The nature of assay [10]: Cell Viability - LYMP2-010 (AID 981). Note: % is set by controls: 0 for no effect and ±100 for the full control effect; nearly all actives have a fitted effect of over 55% in size. Summed up:
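CellTiter-Glo ATP luminescence measured cytotoxicity after 24 h compound exposure at 37 C. LYMP2-010 cells were seeded at 2500/well, with tetraoctylammonium bromide as control; concentration-response curves gave AC50 values by the Hill equation.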

A short description of assay [11]: Cell Viability - LYMP2-016 (AID 984). Note: % is set by controls: 0 for no effect and ±100 for the full control effect; nearly all actives have a fitted effect of over 55% in size. Summed up:
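qHTS, 1536-well: 2500 LYMP2-016 cells/well, 5 hr 37 C, compound added, 24 hr 37 C, CellTiter-Glo 30 min RT, luminescence. Tetraoctylammonium bromide positive control. AC50 via Hill fit.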

Assay [12] is described as follows: Cell Viability - LYMP2-018 (AID 985).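 Note: plate controls were DMSO only for no effect and tetraoctylammonium bromide at 92 µM for full effect; nearly all actives have a fitted effect of over 50% in size.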 Summed up: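 Viability read as CellTiter-Glo luminescence (cellular ATP) after 24 hr compound exposure at 37 C of 2500 LYMP2-018 lymphoblastoid cells/well, pre-plated 5 hr. Hill-equation modelling gave AC50.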
Assay [13] is described as follows: Cell Viability - LYMP2-024 (AID 988).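 Note: plate controls were DMSO only for no effect and 92 µM tetraoctylammonium bromide for full effect; nearly all actives have a fitted effect of over 60% in size.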 Summed up:
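Cytotoxicity was taken as a decrease in ATP (CellTiter-Glo luminescence) after 24 hr compound exposure at 37 C of LYMP2-024 lymphoblastoid cells, 2500 cells/well. Concentration-response data were fitted to the Hill equation to give AC50.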

Assay [14] can be described thus: Cell Viability - LYMP2-026 (AID 989). Note: % is set by controls: 0 for no effect and ±100 for the full control effect; nearly all actives have a fitted effect of over 50% in size. Summed up: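 Cytotoxicity read as ATP-dependent luminescence (CellTiter-Glo, 30 min room temperature) after 24 h compound treatment at 37 C. LYMP2-026 lymphoblastoid line seeded at 2500 cells/well; AC50 derived by standard Hill equation.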
Assay [15] is described as follows: Cell Viability - LYMP1-002 - Assay at 24 hr (AID 993). Note: % is set by controls: 0 for no effect and ±100 for the full control effect. Summed up: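 qHTS cytotoxicity at 24 h: CellTiter-Glo ATP luminescence in lymphoblastoid line LYMP1-002 incubated with compound at 37 °C. Concentration-response modeled with the Hill equation for AC50; tetraoctylammonium bromide served as positive control.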
Assay [16] can be described thus: Cell Viability - LYMP1-002 - Assay at 40 hr (AID 994). A digest of the protocol:
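Cytotoxicity was read as loss of cellular ATP (CellTiter-Glo luminescence) after 40 hr compound exposure at 37 C of 2500 LYMP1-002 lymphoblastoid cells per well. Concentration-response data were fitted with the standard Hill equation to give AC50.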

Assay [17] is described as follows: Cell Viability - LYMP2-012 (AID 982).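 Note: cellular ATP by luciferase luminescence where a drop means cytotoxicity; cells exposed to compound for one day before reading; 0% = DMSO only and full loss = 92 µM tetraoctylammonium bromide; nearly all actives have a fitted effect of over 55% in size.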
Assay [18] can be described thus: Cell Viability - LYMP2-014 (AID 983).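 Note: plate controls were DMSO only for no effect and 92 µM tetraoctylammonium bromide for full effect; nearly all actives have a fitted effect of over 50% in size.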 Summed up:
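Intracellular ATP loss, read by luciferase luminescence, measures acute cytotoxicity after 24 h compound exposure of lymphoblastoid LYMP2-014 cells (2500/well, 37 C). Concentration-response data fitted to the Hill equation for AC50.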

Assay [19] in a line: Cell Viability - LYMP2-020 (AID 986).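 Note: plate controls were DMSO only for no effect and tetraoctylammonium bromide at 92 µM for full effect; nearly all actives have a fitted effect of over 55% in size.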 Summed up: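 Cytotoxicity in qHTS format: luminescent ATP readout from CellTiter-Glo after 24 h compound exposure at 37 C in complete medium. LYMP2-020 lymphoblastoid cells were seeded at 2500/well; concentration-response data fitted to the Hill equation for AC50.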
Assay [20] is described as follows: Cell Viability - LYMP2-022 (AID 987). Summed up: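 Cytotoxicity read as decreased cellular ATP (CellTiter-Glo luminescence, 30 min room temperature) after 24 hours compound exposure of 2500 lymphoblastoid LYMP2-022 cells/well at 37 C. Concentration-response data fitted with standard Hill equation for AC50.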
Setting [21] is: measured here: cell count channel max response.
The mark [22] stands for this setting: measured here: lipid channel max response.

Sequence of Alpha-galactosidase A (Homo sapiens) (P06280 whole entry, looked up): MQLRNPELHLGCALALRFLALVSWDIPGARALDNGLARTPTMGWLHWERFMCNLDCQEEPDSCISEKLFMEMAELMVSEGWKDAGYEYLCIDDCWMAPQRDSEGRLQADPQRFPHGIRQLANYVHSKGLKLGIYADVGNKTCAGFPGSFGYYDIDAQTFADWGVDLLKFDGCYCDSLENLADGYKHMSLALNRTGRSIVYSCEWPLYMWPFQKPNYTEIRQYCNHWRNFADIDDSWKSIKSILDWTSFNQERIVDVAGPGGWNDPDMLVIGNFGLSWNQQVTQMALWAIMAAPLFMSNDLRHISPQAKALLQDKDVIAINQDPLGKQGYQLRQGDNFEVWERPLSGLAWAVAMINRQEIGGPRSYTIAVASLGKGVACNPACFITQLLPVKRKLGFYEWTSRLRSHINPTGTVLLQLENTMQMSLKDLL

As for `NCCCC(=O)O`, the molecule was called inactive in assay [1], in [2] and in assay [3]. Moreover, the activity change, negative = inhibition in assay [4] was -0.209% (inactive) and 6.45% (inactive) and 0.252% (inactive). The max response in assay [4] (setting [21]) was -9.18% and 2.91% and -17.1%; in assay [4] (setting [22]) it was -6.14% and 11.3% and -29.6%.
`C=Cc1ccccc1`: the molecule was called inactive in assay [5], in assay [6], in assay [7], in assay [8], in assay [9] and in [10]. In addition, the molecule was called inactive in assay [11], in assay [12], in [13], in assay [14], in assay [15] and in assay [16].
Take `CN(C)Cc1ccccc1`: the molecule was called inactive in [5], in [6], in assay [7], in assay [8], in assay [9] and in [10]. Besides, the molecule was called inactive in [17], in assay [18], in assay [11], in [12], in [19] and in assay [20]. Besides, the result in [13], in assay [14], in assay [15] and in assay [16] was inactive.
Take `COC(C)=O`: the call in [5], in assay [6], in [7], in assay [8], in assay [9] and in assay [10] was inactive. Moreover, the call in assay [17], in assay [18], in assay [11], in [12], in assay [19] and in assay [20] was inactive. The result in assay [13], in [14], in assay [15] and in assay [16] was inactive.
For the molecule `C1CNCCN1`, the activity change, negative = inhibition in [4] was 8.66% (inactive). Further, the max response in assay [4] (setting [21]) worked out at 6.29%; in assay [4] (setting [22]) it was 18.5%.
Regarding `CN[C@H]1CC[C@@H](c2ccc(Cl)c(Cl)c2)c2ccccc21`, the outcome in assay [1] and in [2] was inactive.
Turning to `CCCCCCCCCC(=O)O`, the outcome in assay [5], in assay [6], in assay [7], in assay [8], in [9] and in [10] was inactive. The molecule was classed as inactive in assay [17], in assay [18], in assay [11], in assay [12], in [19] and in assay [20]. For the same molecule, the molecule was called inactive in assay [13], in assay [14], in assay [15] and in assay [16].
Regarding `CCCCCCCCCCCCCCCC(=O)OC/C=C(C)/C=C/C=C(C)/C=C/C1=C(C)CCCC1(C)C`, the activity change, negative = inhibition in assay [4] was 3.99% (inactive). Moreover, the max response was found to be 7.5% in assay [4] (setting [21]) and 14% in assay [4] (setting [22]).
Turning to `O=C(O)CC(O)(CC(=O)O)C(=O)O`, the outcome in [5], in assay [6], in [7], in [17], in assay [18] and in [11] was inactive. Besides, the call in [12], in [19], in [20], in [14], in [15] and in assay [16] was inactive. For the same molecule, in assay [4], the activity change, negative = inhibition is -0.75% (inactive). Further, the max response in assay [4] (setting [21]) amounted to 14.5%; in assay [4] (setting [22]), 16%.
Regarding `Cc1ccc(OC[C@H](O)[C@H](C)NC(C)C)c2c1CCC2`, the molecule was called inactive in [1] and in assay [2]. Besides, in assay [4], the activity change, negative = inhibition was -0.878% (inactive). The results for the max response in [4] (setting [21]) and in [4] (setting [22]) were 5.72% and 7.78%, respectively.
